The text below walks through data of PubChem BioAssay (NCI).

Some test systems named below: DU-145 prostate; K-562 leukemia; MALME-3M melanoma; MDA-MB-231 breast; RXF 393 renal; SF-268 CNS; SF-295 CNS; SF-539 CNS; UACC-257 melanoma; M14 melanoma; HCT-15 colon; HT29 colon; SNB-75 CNS; SNB-19 CNS; U251 CNS; PC-3 prostate; SK-MEL-5 melanoma; UACC-62 melanoma; LOX IMVI melanoma; SK-MEL-28 melanoma.
What all share (assay): NCI-60 one-dose screen, 48 h (100 = growth as untreated, 0 = no growth, -100 = all killed)
Holding throughout (conditions): 10 µM unless noted

Molecules are shown by their SMILES. This is part of a sample that, as a whole, favours compounds with a hit. Of some 83,000 tested, about 20% had one in any assay.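 Single-dose data. Exposure time 48 hours. Values below 10 considered active.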 A number with no mark means an inactive call. Active and inactive are the calls of the source.

Regarding `CNC(C)[C@H]1CCC2C3CCC4C[C@@H](N(C)C(=O)c5ccccc5)CC[C@]4(C)C3CC[C@@]21C` (some centres undefined), the growth with DU-145 prostate was 61.4%; with K-562 leukemia, -2.77% (active); in the experiment with MALME-3M melanoma it was -42.1% (active); in the experiment with MDA-MB-231 breast, -1.29% (active); in the experiment on RXF 393 renal it was -67% (active); in the experiment on SF-268 CNS, -9.75% (active). Further, the growth in the experiment on SF-295 CNS was 24.3%; in the experiment with SF-539 CNS it was -61.2% (active); in the experiment with UACC-257 melanoma, -12.6% (active); in the experiment with M14 melanoma, -36.6% (active); with HCT-15 colon, -42.2% (active); with HT29 colon it was -33.3% (active). The growth is 15.5% with SNB-75 CNS; 66.6% with SNB-19 CNS; 29.9% in the experiment on U251 CNS; 16.3% in the experiment on PC-3 prostate; -74.2% (active) in the experiment on SK-MEL-5 melanoma; -66% (active) in the experiment on UACC-62 melanoma. In addition, the growth in the experiment on LOX IMVI melanoma was -52.2% (active); with SK-MEL-28 melanoma, -71.4% (active).

Take `COc1ccc(C2C(N)=NNC2c2cccc(O)c2)cc1` (centres undefined): the growth in the experiment on DU-145 prostate was 125%; with K-562 leukemia, 89%; in the experiment with MALME-3M melanoma, 88.5%; in the experiment on MDA-MB-231 breast it was 104%; in the experiment with RXF 393 renal, 97.2%; in the experiment on SF-268 CNS it was 99.4%. The growth is 92.1% in the experiment on SF-295 CNS; 95.4% in the experiment on SF-539 CNS; 107% with UACC-257 melanoma; 104% in the experiment with M14 melanoma; 102% in the experiment on HCT-15 colon; 104% in the experiment with HT29 colon. Moreover, the growth with SNB-75 CNS was 84.7%; with SNB-19 CNS, 81.3%; with U251 CNS, 93.6%; in the experiment on PC-3 prostate it was 95.6%; in the experiment on SK-MEL-5 melanoma, 101%; in the experiment on UACC-62 melanoma it was 91.2%. Besides, the growth in the experiment on LOX IMVI melanoma was 97.7%; in the experiment on SK-MEL-28 melanoma, 108%.

Turning to `COc1ccc(NC(=O)n2nc(/C=C\c3ccc(O)c(OC)c3)cc2/C=C\c2ccc(O)c(OC)c2)cc1`, the growth is 27.2% in the experiment with DU-145 prostate; 9.25% (active) in the experiment on K-562 leukemia; 51.9% in the experiment with MALME-3M melanoma; 36.5% in the experiment on MDA-MB-231 breast; 23% with RXF 393 renal; 41.8% with SF-268 CNS. The growth is 51.6% in the experiment on SF-295 CNS; 6.72% (active) in the experiment on SF-539 CNS; 75.2% in the experiment with UACC-257 melanoma; 4.97% (active) in the experiment with M14 melanoma; 13.2% with HCT-15 colon; 31.3% in the experiment with HT29 colon. For the same compound, the growth was 32.6% in the experiment on SNB-75 CNS; 38.9% with SNB-19 CNS; 26% in the experiment on U251 CNS; 28.4% in the experiment with PC-3 prostate; 9.04% (active) with SK-MEL-5 melanoma; 25.5% in the experiment on UACC-62 melanoma. The growth with LOX IMVI melanoma is 27.6%; in the experiment with SK-MEL-28 melanoma, 34.5%.

As for `Oc1c(I)cc(I)cc1CNCCCN(Cc1ccccn1)Cc1ccccn1`, the growth with DU-145 prostate was -45.8% (active); in the experiment with K-562 leukemia, 5.96% (active); in the experiment with MALME-3M melanoma it was -73.2% (active); in the experiment with MDA-MB-231 breast, -66.2% (active); with RXF 393 renal, -86.6% (active); in the experiment with SF-268 CNS, -27.3% (active). Also, the growth in the experiment on SF-295 CNS was -83.6% (active); with SF-539 CNS, -88.3% (active); with UACC-257 melanoma, -41.5% (active); in the experiment with M14 melanoma, -72% (active); in the experiment with HCT-15 colon, -37.7% (active); with HT29 colon it was -12.9% (active). Also, the growth is -89% (active) with SNB-75 CNS; 2.67% (active) in the experiment with SNB-19 CNS; -12.9% (active) in the experiment with U251 CNS; -55.5% (active) in the experiment on PC-3 prostate; -96.9% (active) in the experiment on SK-MEL-5 melanoma; -55.5% (active) with UACC-62 melanoma. For the same compound, the growth with SK-MEL-28 melanoma was -33.8% (active).

For `O=C(Nc1ccc(Cl)cc1F)c1ccccc1O`, the growth was 43.1% in the experiment on DU-145 prostate; 29.5% in the experiment with K-562 leukemia; -6.47% (active) in the experiment with MALME-3M melanoma; 39.1% in the experiment on MDA-MB-231 breast; 42.5% in the experiment on RXF 393 renal; 43.1% in the experiment with SF-268 CNS. For the same compound, the growth is 69.7% in the experiment with SF-295 CNS; 48.9% in the experiment with SF-539 CNS; 14.1% in the experiment with UACC-257 melanoma; 46.4% with M14 melanoma; 42.7% with HCT-15 colon; 96.4% with HT29 colon. Further, the growth was 36.4% in the experiment with SNB-75 CNS; 45.8% with SNB-19 CNS; 34.6% with U251 CNS; 59.6% with PC-3 prostate; -47.5% (active) in the experiment with SK-MEL-5 melanoma; 9.27% (active) in the experiment on UACC-62 melanoma. Moreover, the figures for the growth in the experiment on LOX IMVI melanoma and in the experiment on SK-MEL-28 melanoma were 28.2% and 29.9%, respectively.

In the case of `Oc1ccc(CCl)c2cccnc12`, the growth in the experiment on DU-145 prostate was 88.1%; in the experiment with K-562 leukemia, 43.9%; in the experiment with MALME-3M melanoma, 37.3%; with MDA-MB-231 breast, 94.5%; with RXF 393 renal, 75.7%; with SF-268 CNS it was 73.2%. Besides, the growth with SF-295 CNS is 99%; in the experiment on SF-539 CNS it was 90.3%; in the experiment on UACC-257 melanoma it was 24.9%; in the experiment on M14 melanoma, 61.6%; with HCT-15 colon, 36.6%; in the experiment with HT29 colon, 104%. For the same compound, the growth with SNB-75 CNS was 64.7%; with SNB-19 CNS it was 80.6%; with U251 CNS, 59.7%; with PC-3 prostate it was 83.6%; in the experiment with SK-MEL-5 melanoma, 89.9%; in the experiment on UACC-62 melanoma, 100%. The values for the growth with LOX IMVI melanoma and in the experiment on SK-MEL-28 melanoma were 55% and 82.9%, respectively.
